CHO-K1 Ca ag – counter-screen for M1 agonists: effect in parental CHO-K1 cells; Fluo-8 calcium fluorescence; scaled to maximal ATP response, vehicle zero; activation, % at 3 µM; 360,000 tested, 0.48% active; in the data active = activation above about 15%;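 note: untransfected CHO-K1 host cells lacking M1 receptor as counterscreen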
CHO-K1 Ca antag – nonselective inhibitor or artifact in parental CHO-K1 cells; 360,000 tested, 0.6% active; inhibition, % at 3 µM; AID 602250; ATP-induced calcium, Fluo-8 fluorescence;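 active = inhibition above a per-plate cutoff, the plate's mean sample inhibition plus 3 SD, cut at about 24% in these data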;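 note: 0% = DMSO plus EC80 ATP and 100% = DMSO alone without ATP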
CHRM1 agonist – agonists of human M1 muscarinic receptor | CHO-K1 hM1, Fluo-8 calcium fluorescence, agonist mode; 0% DMSO, 100% acetylcholine EC100 | activation, % at 3 µM | 360,000 tested, 0.33% active;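 active = activation above the run's mean compound activation plus 3 SD, cut at about 16% in these data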;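 note: peak over basal fluorescence ratio within a 140 s kinetic read after compound addition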
Target sequence (P11229 whole entry, looked up): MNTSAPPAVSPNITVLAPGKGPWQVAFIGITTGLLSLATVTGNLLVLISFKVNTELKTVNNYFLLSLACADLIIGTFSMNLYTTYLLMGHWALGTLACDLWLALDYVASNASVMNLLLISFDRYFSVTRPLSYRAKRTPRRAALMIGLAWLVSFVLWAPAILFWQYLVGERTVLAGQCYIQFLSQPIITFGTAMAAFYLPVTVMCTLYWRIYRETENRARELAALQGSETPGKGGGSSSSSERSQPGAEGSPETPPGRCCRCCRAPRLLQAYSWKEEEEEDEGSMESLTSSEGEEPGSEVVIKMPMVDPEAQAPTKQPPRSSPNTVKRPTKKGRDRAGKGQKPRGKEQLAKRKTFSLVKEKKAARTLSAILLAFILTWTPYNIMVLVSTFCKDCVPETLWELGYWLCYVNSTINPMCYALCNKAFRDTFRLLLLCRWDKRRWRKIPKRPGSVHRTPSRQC
CHRM1 PAM – potentiates human M1 receptor response to acetylcholine; AID 588819; 360,000 tested, 0.088% active; activation, % at 3 µM; CHO-K1 hM1, Fluo-8 calcium fluorescence, ACh EC20; 0% = ACh EC20, 100% = maximal ACh; P11229; in the data active = activation above about 19%, passing the limit was not always enough
M1 PAM parental – counter-screen for M1 PAMs: effect in parental CHO-K1 cells; ATP EC20, Fluo-8 calcium fluorescence; 0% at ATP EC20, 100% at ATP max; activation, % at 3 µM; 360,000 tested, 0.02% active; AID 602247;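 active = activation above the run cutoff, the mean activation of all test compounds plus 3 SD, cut at about 40% in these data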;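 note: peak over basal fluorescence ratio in a 140 s read after ATP addition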
M1 antag – antagonists of human M1 muscarinic receptor; CHO-K1 hM1, Fluo-8 calcium fluorescence, ACh EC80 antagonist; inhibition, % at 3 µM; P11229; 360,000 tested, 1.3% active;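 active = percent inhibition above its own plate's cutoff, namely the mean of that plate's compound wells plus 3 SD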;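 note: peak over basal fluorescence ratio during 140 s after agonist addition; 0% = ACh EC80 plus DMSO and 100% = DMSO alone without agonist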
* marks the source's active call; other numbers are inactive results. In the library only some 2.3% were active in any assay of this set; here they are far more common.

Screening C=CCNC(=O)c1ccccc1Cl returned CHO-K1 Ca ag 19*, CHO-K1 Ca antag -3, CHRM1 agonist -4, CHRM1 PAM 6, M1 PAM parental 11 and M1 antag -7.
`O=[N+]([O-])c1ccc(-c2cnc(SC(c3ccccc3)c3ccccc3)[nH]2)cc1` gave CHO-K1 Ca ag 5, CHO-K1 Ca antag 1, CHRM1 agonist -7, CHRM1 PAM -15, M1 PAM parental 15 and M1 antag 26*.
For COc1ccc(CNc2cc(NCCCO)c([N+](=O)[O-])c3nonc23)cc1 the results were CHO-K1 Ca ag -1, CHO-K1 Ca antag 25*, CHRM1 agonist -10, CHRM1 PAM 1, M1 PAM parental -16 and M1 antag -2.
Screening Cc1ccccc1NC(=O)COc1coc(CN2CCCc3ccccc32)cc1=O returned CHO-K1 Ca ag 4, CHO-K1 Ca antag -10, CHRM1 agonist -1, CHRM1 PAM 26*, M1 PAM parental 2 and M1 antag -9.
C=CCn1c(=O)[nH]c2cc(C(=O)N3CCN(c4cccc(Cl)c4)CC3)ccc2c1=O was read as CHO-K1 Ca ag 3, CHO-K1 Ca antag 6, CHRM1 agonist -5, CHRM1 PAM -23, M1 PAM parental 5 and M1 antag 21*.
For CCOCCn1ccc2c(OCC(=O)Nc3cc(OC)ccc3OC)cccc2c1=O the results were CHO-K1 Ca ag 3, CHO-K1 Ca antag -11, CHRM1 agonist -4, CHRM1 PAM -8, M1 PAM parental -13 and M1 antag 8.
`Cc1ccc2cc(C#N)c(SCC(=O)NNC(=O)Cc3ccccc3)nc2c1` gave CHO-K1 Ca ag 0, CHO-K1 Ca antag 25*, CHRM1 agonist 3, CHRM1 PAM 14, M1 PAM parental -16 and M1 antag -3.
`O=C(/C=C/c1ccccc1)Nc1cccc(C(=O)NCCCCc2ccccc2)c1` gave CHO-K1 Ca ag 7, CHO-K1 Ca antag 10, CHRM1 agonist -1, CHRM1 PAM -15, M1 PAM parental -1 and M1 antag 24.
For O=S(=O)(c1ccccc1)N(CC1CO1)c1ccccc1 (centres undefined) the results were CHO-K1 Ca ag 16*, CHO-K1 Ca antag -9, CHRM1 agonist -4, CHRM1 PAM 10, M1 PAM parental 29 and M1 antag -4.
`O=C(C(Cc1ccccc1)N1C(=O)c2ccccc2C1=O)N1CCc2ccccc21` (centres undefined) gave CHO-K1 Ca ag 0, CHO-K1 Ca antag 26*, CHRM1 agonist -1, CHRM1 PAM 11, M1 PAM parental -7 and M1 antag -12.
Screening O=C(c1ccc(CN2CCOCC2)cc1)N1CCC(Cc2ccccc2)CC1 returned CHO-K1 Ca ag 1, CHO-K1 Ca antag -6, CHRM1 agonist -4, CHRM1 PAM -1, M1 PAM parental 13 and M1 antag 0.
Screening CC1CCC(C(C)C)C(OC(=O)Cn2c(-c3ccc(Br)cc3)[n+](C)c3ccccc32)C1 (centres undefined) returned CHO-K1 Ca ag 3, CHO-K1 Ca antag 7, CHRM1 agonist -16, CHRM1 PAM -29, M1 PAM parental 20 and M1 antag 23*.
`O=C(CCNC(=O)c1ccccc1Cl)NCCC1=CCCCC1` gave CHO-K1 Ca ag 0, CHO-K1 Ca antag 10, CHRM1 agonist -2, CHRM1 PAM 5, M1 PAM parental -10 and M1 antag -17.
Screening CC(C)CN1CCC(=O)N(CCOc2ccccc2)CC1 returned CHO-K1 Ca ag 0, CHO-K1 Ca antag 5, CHRM1 agonist 2, CHRM1 PAM -3, M1 PAM parental -17 and M1 antag 15.
Screening COC(=O)N/N=C/c1cn(CC(C)COc2ccccc2)c2ccccc12 (centres undefined) returned CHO-K1 Ca ag 3, CHO-K1 Ca antag -2, CHRM1 agonist -4, CHRM1 PAM -2, M1 PAM parental 22 and M1 antag 6.
For COc1ccc(NS(=O)(=O)c2ccc(C(=O)N(C)Cc3ccc(C)o3)cc2)cc1 the results were CHO-K1 Ca ag 13, CHO-K1 Ca antag -4, CHRM1 agonist 20*, CHRM1 PAM 4, M1 PAM parental 2 and M1 antag -1.
Screening CCOC(=O)C1CCCN(C(=O)CCn2nnnc2CN2CCOCC2)C1 (centres undefined) returned CHO-K1 Ca ag 0, CHO-K1 Ca antag 1, CHRM1 agonist 32*, CHRM1 PAM -13, M1 PAM parental 23 and M1 antag 17.
For O=C(N[C@@H](Cc1ccccc1)C(=O)N1CCC2(CC1)NCCc1[nH]cnc12)c1cccc(Br)c1 the results were CHO-K1 Ca ag 0, CHO-K1 Ca antag -2, CHRM1 agonist -5, CHRM1 PAM -18, M1 PAM parental -17 and M1 antag 39*.
Screening Cc1c(C(c2cccc([N+](=O)[O-])c2O)c2c(C)n(C)n(-c3ccccc3)c2=O)c(=O)n(-c2ccccc2)n1C returned CHO-K1 Ca ag 1, CHO-K1 Ca antag -11, CHRM1 agonist -6, CHRM1 PAM 6, M1 PAM parental 25 and M1 antag -8.
CC(=O)Nc1ccc(S(=O)(=O)NC(CSc2ccc(C(=O)O)cc2[N+](=O)[O-])C(=O)O)cc1 (centres undefined) was read as CHO-K1 Ca ag 1, CHO-K1 Ca antag -1, CHRM1 agonist -2, CHRM1 PAM -1, M1 PAM parental -6 and M1 antag -2.
`CC(C)C[C@H]1CN([C@@H](Cc2ccccc2)CN2CCC[C@@H]2CN2C(=O)C(=O)NC[C@@H]2Cc2ccc(O)cc2)C(=O)C(=O)N1CC1CCCCC1` gave CHO-K1 Ca ag 0, CHO-K1 Ca antag 30*, CHRM1 agonist 7, CHRM1 PAM 2, M1 PAM parental -8 and M1 antag 15.
`Cc1cnc(NC(=O)CSc2ncc(-c3ccccc3)n2Cc2ccco2)s1` gave CHO-K1 Ca ag 11, CHO-K1 Ca antag 4, CHRM1 agonist 21*, CHRM1 PAM -6, M1 PAM parental 10 and M1 antag 22.
Screening O=C1c2ccccc2C(=O)N1CN(C(=O)c1ccccc1)c1ccc(O)cc1 returned CHO-K1 Ca ag 22*, CHO-K1 Ca antag 12, CHRM1 agonist -4, CHRM1 PAM 8, M1 PAM parental 6 and M1 antag 5.
Screening O=C(COC(=O)Cc1ccsc1)NC(c1ccccc1)c1ccccc1 returned CHO-K1 Ca ag 0, CHO-K1 Ca antag 16, CHRM1 agonist -7, CHRM1 PAM 0, M1 PAM parental -7 and M1 antag -3.
`CCN(CC)c1ccc(C2C(C(=O)OC)=C(C)NC(C)=C2C(=O)OC)cc1` gave CHO-K1 Ca ag 0, CHO-K1 Ca antag 4, CHRM1 agonist -7, CHRM1 PAM -26, M1 PAM parental -4 and M1 antag 37*.
